# Compounds with a hit are over-represented: about 19% of the library has one in this group of screens.
# HepG2 tox – HepG2 cytotoxicity, counter-screen for TGF-b inhibitors; Potency, µM (titrated, usually from 46.1 µM), for inactives: at the top dose activity change, negative = cytotoxicity, usual class: cytotoxic; HepG2 CAGA-GFP viability, ATP luminescence, 18 h; AID 588856; actives 0.76% (n = 410,000); further: potency means the concentration at half of the fitted maximal effect
#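 HepG2 CAGA-GFP cells (1000/well, DMEM with 1% FBS) received compound, then TGF-beta at 500 pg/mL final, and were incubated 18 hours at 37 degrees C. Viability was read by CellTiter-Glo luminescence. Media-only wells were set as complete cell-killing and DMSO as no toxicity.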
# TGFb SMAD3 inh – blocks TGF-b signaling; HepG2 CAGA-GFP TGF-b/SMAD3 reporter, GFP fluorescence, 18 h; TGF-beta stimulated, 500 pg/mL final; actives 1.2% (n = 410,000); Potency, µM (titrated, usually from 46.1 µM), without a hit: at the top dose activity, negative = inhibition, usual class: inhibitors; further: potency means the concentration at half of the fitted maximal effect; on the % scale 0 is the no-effect control and ±100 the full control effect; nearly all actives have a fitted effect of over 65% in size
#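 Using HEPG2 CAGA-GFP reporter cells at 1000 cells/well, we pinned test compounds, stimulated with recombinant TGF-beta (500 pg/mL final) and measured total well GFP after 18 h.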
# IL1B secr inh – inflammasome signaling inhibition, IL-1 beta readout. THP-1 LPS/ATP IL-1B secretion, AlphaLISA, 16 h; stronger effect = lower value. activity change, % at 57.5 µM. actives 4.7% (n = 360,000). AID 743279; in the data active means activity change below about -50%; inconclusive means mostly about -30% to -49%; further: on the % scale 0 is the no-effect control and ±100 the full control effect
#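 Secreted IL-1B measured by AlphaLISA bead assay after 16 h compound exposure of THP-1 cells; compounds (final up to 57.5 uM) added 1 h before LPS (250 ng/mL) and ATP (1.25 mM) stimulation; lower signal means less secretion.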
# DT40 TDP1 CPT – growth inhibition of DT40 Tdp1-/-;hTDP1 cells with camptothecin (screen for TDP1 inhibitors) | chicken DT40 Tdp1-/-;hTDP1 cells + 20 nM CPT, ATP luminescence, 48 h | Potency, µM (doses to about 46.2 µM), for the others: at the top dose activity change, negative = growth inhibition, hits mostly inhibitors | actives 12% (n = 420,000); further: potency means the concentration at half of the fitted maximal effect; on the % scale 0 is the no-effect control and ±100 the full control effect; nearly all actives have a fitted effect of over 55% in size
#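 Chicken DT40 Tdp1-/- cells stably complemented with human TDP1 were seeded at 400 cells/well in medium containing 20 nM camptothecin, exposed to pin-transferred compounds, and grown at 37 °C for at least 48 hr. Viability was read as ATP luminescence.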
# TDP1 cell noCPT – qHTS for Inhibitors of human tyrosyl-DNA phosphodiesterase 1 (TDP1): qHTS in cells in absence of CPT | DT40 Tdp1-/- hTDP1 cells, no CPT, ATP luminescence, 48 h | Potency, µM (doses to about 46.2 µM), without a hit: at the highest dose activity change, negative = growth inhibition, hits mostly inhibitors | actives 15% (n = 420,000) | AID 686978, 2013; further: potency means the concentration at half of the fitted maximal effect; on the % scale 0 is the no-effect control and ±100 the full control effect; nearly all actives have a fitted effect of over 55% in size
#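 Luminescent ATP content (CellTiter-Glo) served as the growth readout. Knockout chicken DT40 cells expressing human TDP1 were exposed to compounds without camptothecin for a minimum 48 hr at 37 °C.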
# TDP1 block – TDP1 (human) enzyme inhibition; Q9NUW8; recombinant TDP1, AlphaScreen DNA substrate cleavage; Potency, µM (top dose mostly 130 µM), for inactives: at the highest dose activity change, negative = inhibition, usual class: inhibitors; actives 0.28% (n = 350,000); AID 485290; further: potency means the concentration at half of the fitted maximal effect; on the % scale 0 is the no-effect control and ±100 the full control effect; nearly all actives have a fitted effect of over 40% in size
# Target sequence (Q9NUW8 whole entry, looked up): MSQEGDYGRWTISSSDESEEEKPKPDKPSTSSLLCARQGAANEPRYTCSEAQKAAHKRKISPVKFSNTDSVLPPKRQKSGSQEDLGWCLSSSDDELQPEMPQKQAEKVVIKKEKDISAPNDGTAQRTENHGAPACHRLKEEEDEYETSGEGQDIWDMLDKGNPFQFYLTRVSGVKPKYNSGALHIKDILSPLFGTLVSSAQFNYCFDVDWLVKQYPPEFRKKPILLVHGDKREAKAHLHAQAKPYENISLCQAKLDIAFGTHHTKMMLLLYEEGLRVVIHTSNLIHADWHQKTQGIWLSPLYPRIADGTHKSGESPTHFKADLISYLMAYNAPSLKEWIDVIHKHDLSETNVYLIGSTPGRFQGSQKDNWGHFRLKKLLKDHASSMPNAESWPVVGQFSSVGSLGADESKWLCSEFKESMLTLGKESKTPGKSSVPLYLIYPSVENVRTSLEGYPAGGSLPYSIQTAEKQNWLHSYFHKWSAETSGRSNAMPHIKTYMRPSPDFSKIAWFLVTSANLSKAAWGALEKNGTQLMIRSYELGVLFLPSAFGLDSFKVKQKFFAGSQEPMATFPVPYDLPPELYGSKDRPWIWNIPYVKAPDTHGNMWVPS
#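 Here, a 5' biotin and 3' phosphotyrosine-FITC DNA oligonucleotide reports Tdp1 activity: intact substrate bridges AlphaScreen beads, while cleavage leaves a 3' phosphate and drops signal. All incubations at room temperature.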
# * = called active by the depositor; ? = inconclusive; nt = not tested or not shown; ! = not active in a repeat; [ ] = dose if it differs, or a comment. Unless noted, the call rests on the fitted dose curve; in most records, active means well fitted curve in the direction sought with a large enough effect; inconclusive means small, poorly fitted or top-dose-only effect, or another doubt; inactive means no such curve, though single readings can be large; an effect the other way counts as inactive or inconclusive.
SMILES,HepG2 tox,TGFb SMAD3 inh,IL1B secr inh,DT40 TDP1 CPT,TDP1 cell noCPT,TDP1 block
COc1ccc(Cl)cc1NC(=O)CCc1nc(-c2ccccc2F)no1,-3.1%,3.2%,15.2,23.1µM*!,16.4µM*,3.5%
CSc1cccc(NC(=O)N2CCN(S(=O)(=O)c3ccc4c(ccn4C)c3)CC2)c1,-3.1%,0.1%,nt,nt,nt,7.7%
COc1ccc(/C=N/n2cnc3c([nH]c4ccc(C)cc43)c2=O)cc1CN1CCCC1,-59.9%,?,-102.1*,5.17µM*,7.31µM*,1.2%
CCOC(=O)c1ccc(NC(=O)CSc2cn(CC(=O)N3CCCC3)c3ccccc23)cc1,-16.1%,?,nt,?,18.4µM*,2.6%
COc1ccc(NC(=O)C2CCCN(C(=O)c3ccc(Cl)cc3)C2)cc1Cl (centres undefined),-31.8%,?,?,20.6µM*,18.4µM*,-0.4%
COc1ccccc1CNc1nc(Oc2cccc(F)c2)c2sccc2n1,-4.5%,-12.4%,-21.5,?,?,nt
Oc1ccc2sc(-c3ccccc3O)c(-c3ccc(OCCN4CCCCC4)cc3)c2c1,nt,nt,104.4,20.6µM*,?,nt
Cc1ccc2c(c1)-c1onc(C(=O)N(C)c3cccc(C(F)(F)F)c3)c1CO2,-6.6%,3.4%,nt,nt,nt,7.8%
O=C(c1cccs1)N1CCN(c2nc3ccccc3s2)CC1,2.4%,-3.8%,52.4,?,?,2.5%
Cc1ccccc1OCC(=O)NCCCNC(=O)c1ccncc1,2.9%,-6.7%,5.0,-3.3%,2.3%,2.6%[0.0935 µM]
O=C(CC(=O)c1ccccn1)c1ccccc1,-19.2%,-23.9%,59.8,20.6µM*,16.4µM*,nt
CCOC(=O)c1ccc(-c2ccc(-c3cc(=O)oc4cc(OC)c(OC)c(OC)c34)cc2)cc1,-30.5%,-5.6%,5.6,18.4µM*,18.4µM*,0.2%[56.1 µM]
CCC(=O)N1CCc2cc(CNC(=O)Nc3cc(OC)c(OC)c(OC)c3)ccc21,6.0%,33.5%,nt,-16.7%,-17.0%,6.5%
CC(C)(C)c1ccc(OCC(=O)Nc2ccc(-c3nc4cccnc4o3)cc2)cc1,-24.8%,0.2%,-15.6,?,9.2µM*,6.1%
COc1ccc(C)cc1S(=O)(=O)N(CC(=O)N1CCOCC1)Cc1ccccc1,-16.1%,-2.9%,-11.6,-9.2%,-11.7%,1.1%
CCc1c2c(nc3cccc(SC)c13)COC2,nt,nt,nt,nt,nt,6.3%
CC(C)C[C@@H](COCc1cccc(Cl)c1)N1CCN(C(=O)c2cccc(C(F)(F)F)c2)CCC1=O,nt,nt,?,?,16.4µM*,7.1%
Nc1ncc(O)c(N)n1,nt,nt,nt,nt,nt,-4.3%
CC(=O)c1ccc(NC(=O)CCCN2C(=O)/C(=C/C(C)=C/c3ccccc3)SC2=S)cc1,6.8%,-25.0%,-65.7*,?,23.1µM*,2.6%
CSc1ncc(C(=O)Nc2ccccc2Cl)c(C)n1,23.9%,2.5%,13.7,8.6%,-4.3%,nt
COc1ccccc1-c1cc(C(F)(F)F)c(C#N)c(=O)[nH]1,-20.8%,-18.6%,31.6,26.5%,21.6%,-5.5%
CCOC(=O)c1ccccc1OC(=O)CS(=O)c1ccccc1[N+](=O)[O-] (centres undefined),-21.9%,-29.8%,-28.3,?,?,8.4%
O=C(NCc1ccco1)c1cccc(-c2cncc3nccn23)c1,4.4%,15.9%,18.4,?,-22.5%,nt
COc1cc(OC)c(/C=C/c2ccc3ccccc3n2)c(OC)c1,-32.8%,?,nt,0.1µM*,0.1µM*,nt
O=c1c2oc3ccccc3c2n(Cc2ccccc2F)c(=O)n1Cc1ccco1,10.3%,1.2%,nt,-15.3%,-1.3%,-5.1%
SMILES,HepG2 tox,TGFb SMAD3 inh,IL1B secr inh,DT40 TDP1 CPT,TDP1 cell noCPT,TDP1 block
C[C@H](CO)N1C[C@H](C)[C@@H](CN(C)S(=O)(=O)c2cn(C)cn2)OCc2cnnn2CCCC1=O,0.3%,4.1%,-8.3,4.4%,2.8%,nt
Cc1nc(Cl)nc(N(C)c2ccccc2)c1[N+](=O)[O-],-23.9%,2.9%,-81.8*,?,?,3.7%
O=c1c2c3c(sc2n(CCN2CCOCC2)c(=O)n1Cc1ccco1)CCCCC3,-21.3%,0.5%,?,8.2µM*,10.3µM*,-3.2%
c1ccc(-c2oc3ncnc(NCCCn4ccnc4)c3c2-c2ccccc2)cc1,-38.0%,?,-78.7*,23.1µM*,18.4µM*,11.8%
CN(CC(O)CON=C1c2ccccc2-c2ccccc21)S(=O)(=O)c1ccc(Br)cc1 (centres undefined),-75.1%,?,?,16.4µM*,?,-3.4%
CCOC(=O)C1=C(CN2CCN(c3cc(C)ccc3C)CC2)NC(=O)NC1c1ccccc1 (centres undefined),-66.0%,?,nt,?,18.4µM*,4.6%
CCOc1ccc(OCCCC(=O)N2CCN(S(=O)(=O)c3ccccc3C#N)CC2)cc1,-23.9%,-4.6%,-51.8*,?,?,0.5%
C/C(Cl)=C/Cn1c(=O)c2c(nc(Br)n2Cc2ccccc2)n(C)c1=O,32.7%,6.1%,-10.1,?,20.6µM*,-5.3%
COc1cc(OC)c(NC2=CC(=O)C(=O)c3ccccc32)cc1Cl,-0.1%,?,?,11.6µM*,18.4µM*,nt
CCOc1ccc(NC(=O)Cn2c(C)cc3ccccc3c2=O)cc1,-26.2%,-3.1%,nt,-8.9%,-0.1%,-2.9%
O=C(Nc1ccc(F)cc1)c1oc2ccccc2c1NC(=O)C12CC3CC(CC(C3)C1)C2,-1.7%,-12.6%,nt,1.7%,?,-6.4%
C=CCC(C)(NCc1ccccc1)C(=O)OCC (centres undefined),nt,nt,nt,nt,nt,-5.6%
Cc1ncoc1C(=O)N1CCCC(CCC(=O)NCc2ccccc2F)C1 (centres undefined),-13.1%,-12.1%,12.1,?,20.6µM*,-6.1%
Cc1ccc(NC(=O)c2ccc(S(=O)(=O)N3CCOCC3)cc2)cc1,-2.0%,-15.8%,-7.4,9.6%,-5.3%,nt
CC(N)=NCCCC[C@@H](N)C(=O)O,nt,nt,nt,nt,nt,9.6%[56.1 µM]
O=S(=O)(NCCNC/C=C/c1ccc(Br)cc1)c1cccc2cnccc12,nt,nt,nt,18.7µM*,23.6µM*,9.6%
CC(=O)Nc1ccc(C(=O)Nc2ccc(S(=O)(=O)N3CCCCC3)cc2)cc1,3.4%,?,24.9,-28.7%,-23.9%,nt
